# Results filed as inconclusive are left out. Activity calls are given as the source filed them. Calls follow the shape of the dose curve; as a rule, active = well fitted cell-killing curve with a large enough effect; inconclusive = small, poorly fitted or top-dose-only effect, or effect the other way; inactive = no such curve, though single readings can be large or run the other way.
# Test: Quantitative High-Throughput drug screen in 47 multiple myeloma cell lines against the NCATS MIPE library collection: Delta47_JCRB cell viability assay (AID 1918925; also: nearly all actives have a fitted effect of over 45% in size)
# Settings: Delta47 myeloma viability, CellTiter-Glo ATP, 48 h; series mostly up to 45.8 µM
# Summary of the method: (§1)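 Steps: seed 500 cells per well; pin-transfer MIPE 4.0 library; incubate 48 h at 37C, 5% CO2, humidified; add CellTiter-Glo, 5 min room temperature; read luminescence.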
# Potency is read from the fitted curve at half-maximal effect.
row,SMILES,Potency
1,Cc1sc2c(c1C)C(c1ccc(Cl)cc1)=N[C@@H](CC(=O)OC(C)(C)C)c1nnc(C)n1-2,0.743 µM (active)
2,C=C(C)[C@H]1Cc2c(ccc3c2O[C@@H]2COc4cc(OC)c(OC)cc4[C@@H]2C3=O)O1,0.118 µM (active)
3,COc1ccc(C(=O)c2c(C)n(CCN3CCOCC3)c3ccccc23)cc1,inactive
4,COC[C@H]1OC(=O)c2coc3c2[C@@]1(C)C1=C(C3=O)C2CCC(=O)[C@@]2(C)C[C@H]1OC(C)=O (stereo partly specified),0.0469 µM (active)
5,CN(C)CCc1ccc(O)cc1,inactive
6,O=C(O)C(=O)c1cn(Cc2ccccc2)c2ccc(-c3ccc(OC(F)(F)F)cc3)cc12,20.9 µM (active)
7,C[C@@H]1[C@@H](C(=O)C[C@H]2O[C@@H]3O[C@]4(C)CC[C@@H]5[C@H](C)CC[C@@H]([C@H]2C)[C@@]35OO4)O[C@@H]2O[C@]3(C)CC[C@H]4[C@H](C)CC[C@@H]1[C@@]24OO3,0.235 µM (active)
8,CCCC(C)(COC(N)=O)COC(=O)NC(C)C (stereo unspecified),inactive
9,Cn1cc(C2=C(c3cn(C4CCN(Cc5ccccn5)CC4)c4ccccc34)C(=O)NC2=O)c2ccccc21,5.9 µM (active)
10,CNC(=O)c1ccc(N2C(=S)N(c3ccc(C#N)c(C(F)(F)F)c3)C(=O)C23CCC3)cc1F,4.18 µM (active)
11,CN(C)[C@@H]1C(=O)C(C(N)=O)=C(O)[C@@]2(O)C(=O)C3=C(O)c4c(O)cccc4[C@@](C)(O)[C@H]3C[C@@H]12,inactive
12,C[C@@H]1[C@@H](CC(C[C@H]2O[C@@H]3O[C@]4(C)CC[C@@H]5[C@H](C)CC[C@@H]([C@H]2C)[C@@]35OO4)C[S+](=O)([O-])c2ccc(COC(=O)N(C)C)cc2)O[C@@H]2O[C@]3(C)CC[C@H]4[C@H](C)CC[C@@H]1[C@@]24OO3 (stereo partly specified),0.235 µM (active)

# Test: Quantitative High-Throughput drug screen in 47 multiple myeloma cell lines against the NCATS MIPE library collection: EJM_DSMZ cell viability assay (AID 1918926; also: nearly all actives have a fitted effect of over 30% in size)
# Settings: EJM myeloma cell viability, CellTiter-Glo ATP, 48 h; series mostly up to 45.8 µM
# Summary of the method: as §1
row,SMILES,Potency
1,C=C(C)[C@H]1Cc2c(ccc3c2O[C@@H]2COc4cc(OC)c(OC)cc4[C@@H]2C3=O)O1,4.69 µM (active)
2,O=P1(NCCCl)OCCCN1CCCl (stereo unspecified),inactive
3,COc1ccc(C(=O)c2c(C)n(CCN3CCOCC3)c3ccccc23)cc1,inactive
4,O=C(O)C(=O)c1cn(Cc2ccccc2)c2ccc(-c3ccc(OC(F)(F)F)cc3)cc12,inactive
5,CCCC(C)(COC(N)=O)COC(=O)NC(C)C (stereo unspecified),inactive
6,Cn1cc(C2=C(c3cn(C4CCN(Cc5ccccn5)CC4)c4ccccc34)C(=O)NC2=O)c2ccccc21,11.8 µM (active)
7,CNC(=O)c1ccc(N2C(=S)N(c3ccc(C#N)c(C(F)(F)F)c3)C(=O)C23CCC3)cc1F,1.48 µM (active)
8,COc1ccc2c(c1OC)CN1CCc3cc4c(cc3C1C2)OCO4 (stereo unspecified),20.9 µM (active)
9,CN(C)[C@@H]1C(=O)C(C(N)=O)=C(O)[C@@]2(O)C(=O)C3=C(O)c4c(O)cccc4[C@@](C)(O)[C@H]3C[C@@H]12,inactive
10,CC1=C2C[C@@H]3[C@@H](CC=C4C[C@@H](O)CC[C@@]43C)[C@@H]2CC[C@]12O[C@H]1C[C@H](C)CN[C@H]1[C@H]2C,8.33 µM (active)
11,COC1(CS(=O)c2ccccc2)CCN(CCc2c[nH]c3ccc(F)cc23)CC1 (stereo unspecified),inactive
12,CN(C)CCN(C)CCc1ccc(Cl)c(Cl)c1,inactive
13,CN1CCN(C(=O)O[C@H]2c3nccnc3C(=O)N2c2ccc(Cl)cn2)CC1,inactive
14,C[C@@H]1[C@@H](CC(C[C@H]2O[C@@H]3O[C@]4(C)CC[C@@H]5[C@H](C)CC[C@@H]([C@H]2C)[C@@]35OO4)C[S+](=O)([O-])c2ccc(COC(=O)N(C)C)cc2)O[C@@H]2O[C@]3(C)CC[C@H]4[C@H](C)CC[C@@H]1[C@@]24OO3 (stereo partly specified),0.187 µM (active)
